In PubChem BioAssay (Tox21):
“And” between values parts separate entries of the source, which are not always exact repeats. Identical values can stand only once. Results filed as inconclusive are left out. A call without a number means that no potency is given here. More than one record can exist for a structure, and the calls need not agree. The source made the active and inactive calls. Unless noted, calls come from the whole dose curve; as a rule, active = well fitted curve in the direction sought with a large enough effect in the repeat runs; inconclusive = weak or mixed curves; inactive = no such curve, though single readings can be large; an effect the other way counts as inactive or inconclusive.

How the values were obtained:
[1] = qHTS assay to identify small molecule agonists of the estrogen receptor alpha (ER-alpha) signaling pathway in the presence of an antagonist - cell viability counter screen (AID 1259386);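 note: cells exposed to compounds for 22 h at 37 °C before the viability read; nearly all actives have a fitted effect of over 30% in size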; note: potency is the fitted concentration of half-maximal effect
How it was run: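 Cell viability in VM7Luc4E2 cells (endogenous full-length ER-alpha) measured by CellTiter-Fluor fluorescence in the same wells as the luciferase screen. Cells pre-cultured 5 days in charcoal-stripped serum, then treated 22 h with compounds at 15 concentrations plus 10.0nM ICI-182,780.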

[2] = qHTS assay to identify small molecule antagonists of the progesterone receptor (PR) signaling pathway - cell viability counter screen (AID 1346798); note: series mostly up to about 92 µM; nearly all actives have a fitted effect of over 50% in size
How it was run: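 Following a 4 hr attachment, PR-UAS-bla HEK293T cells in charcoal-stripped FBS medium were exposed to compounds with R5020 for 16 hr; CellTiter-Glo was added and luminescence read after 30 min at room temperature.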

[3] = qHTS assay to identify small molecule antagonists of the TGF-beta/Smad signaling pathway - cell viability counter screen (AID 1346824); note: nearly all actives have a fitted effect of over 50% in size
How it was run: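 SBE-bla HEK 293T cells, incubated overnight, then compound plus 0.25 ng/mL TGF-beta1 (stock added) for 5 hr at 37 C. Viability was read in the same wells by CellTiter-Glo luminescence after 30 min at room temperature.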

[4] = qHTS assay to identify small molecule agonists of the TGF-beta/Smad signaling pathway - cell viability counter screen (AID 1346829); note: top concentration of the series differs between compounds; nearly all actives have a fitted effect of over 45% in size
How it was run: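 Same-well cytotoxicity: CellTiter-Glo added after the 2 hr room-temperature beta-lactamase substrate step, luminescence measured 30 min later; cells had 5 hr of compound at 37 C.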

[5] = qHTS assay to identify small molecule agonists of the TGF-beta/Smad signaling pathway (AID 1346859; active = well fitted activation curve with a large enough effect in the signal ratio in the repeat runs, not every such curve was filed as active; the % refers to the signal ratio; note: series mostly up to about 77 µM)
How it was run: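 Each well held 4,000 SBE-bla HEK 293T cells incubated overnight before compound addition; 5 hr later the cleavable FRET substrate went on for 2 hr at room temperature, and fluorescence was read at two emissions.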

[6] = Caspase-3/7 induction in HepG2 cells by small molecules, qHTS assay (AID 1346978); note: nearly all actives have a fitted effect of over 15% in size; note: potency is the fitted concentration of half-maximal effect
How it was run: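 Wild-type HepG2 cells, 2,000/well, settled 5 hr at 37 C and 5% CO2, then compound-treated for 17 hr; caspase-3/7 activity read by luminescent Caspase-Glo 3/7 after 30 min at room temperature.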

[7] = Caspase-3/7 induction in CHO-K1 cells by small molecules, qHTS cell viability counter screen (AID 1346979); note: nearly all actives have a fitted effect of over 35% in size; note: potency is the fitted concentration of half-maximal effect
How it was run: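 CellTiter-Fluor viability check, qHTS format: wild-type CHO-K1, 16hr compound treatment, 1hr reagent incubation, fluorescence read.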

[8] = Caspase-3/7 induction in CHO-K1 cells by small molecules, qHTS assay (AID 1346980); note: nearly all actives have a fitted effect of over 15% in size
How it was run: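 Wild-type CHO-K1 cells exposed to compounds for 17hr at 37 C, 5% CO2. Caspase-3/7 activity then measured by Caspase-Glo 3/7 luminescence after 30min at room temperature.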

[9] = Caspase-3/7 induction in HepG2 cells by small molecules, qHTS cell viability counter screen (AID 1346981); note: nearly all actives have a fitted effect of over 30% in size; note: potency is the fitted concentration of half-maximal effect
How it was run: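 Wild-type HepG2 cells, 2,000/well, settled 5 hr at 37 C, 5% CO2 before compound addition. Viability read by CellTiter-Fluor fluorescence, reagent added after 16 hr compound exposure, then 1 hr at 37C, in the same wells as the caspase read.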

[10] = molecular target: Nuclear receptor subfamily 1 group I member 2 (Homo sapiens) (UniProt O75469); experiment: Human pregnane X receptor (PXR) small molecule agonists, qHTS assay (AID 1346982); note: nearly all actives have a fitted effect of over 35% in size; note: potency is the fitted concentration of half-maximal effect
Nuclear receptor subfamily 1 group I member 2 (Homo sapiens), sequence (O75469 whole entry, looked up): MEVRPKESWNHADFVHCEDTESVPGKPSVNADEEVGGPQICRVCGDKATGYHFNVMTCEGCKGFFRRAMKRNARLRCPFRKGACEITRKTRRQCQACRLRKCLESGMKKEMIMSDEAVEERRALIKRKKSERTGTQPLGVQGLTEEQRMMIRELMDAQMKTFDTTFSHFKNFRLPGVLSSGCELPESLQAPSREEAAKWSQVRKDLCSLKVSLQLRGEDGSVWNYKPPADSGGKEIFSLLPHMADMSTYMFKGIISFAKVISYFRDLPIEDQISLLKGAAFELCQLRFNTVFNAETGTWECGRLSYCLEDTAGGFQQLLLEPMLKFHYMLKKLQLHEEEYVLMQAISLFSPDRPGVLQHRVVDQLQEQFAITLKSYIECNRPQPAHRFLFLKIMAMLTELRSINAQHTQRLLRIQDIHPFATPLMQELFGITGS
How it was run: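 PXR-Luc HepG2 reporter cells (CYP3A4-driven luciferase) in 5% charcoal-stripped FBS medium, plated 5 h before compound addition, then treated 24 h at 37C. Luciferase read by ONE-Glo luminescence after 30 min at room temperature.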

[11] = molecular target: Nuclear receptor subfamily 1 group I member 2 (Rattus norvegicus) (UniProt Q9R1A7); experiment: Rat pregnane X receptor (rPXR) activation by small molecules, qHTS assay (AID 1346983); conditions: rPXR luciferase reporter cells, One-Glo luminescence, 24 h; max activation: stronger effect = higher value; note: nearly all actives have a fitted effect of over 20% in size
Nuclear receptor subfamily 1 group I member 2 (Rattus norvegicus), sequence (Q9R1A7 whole entry, looked up): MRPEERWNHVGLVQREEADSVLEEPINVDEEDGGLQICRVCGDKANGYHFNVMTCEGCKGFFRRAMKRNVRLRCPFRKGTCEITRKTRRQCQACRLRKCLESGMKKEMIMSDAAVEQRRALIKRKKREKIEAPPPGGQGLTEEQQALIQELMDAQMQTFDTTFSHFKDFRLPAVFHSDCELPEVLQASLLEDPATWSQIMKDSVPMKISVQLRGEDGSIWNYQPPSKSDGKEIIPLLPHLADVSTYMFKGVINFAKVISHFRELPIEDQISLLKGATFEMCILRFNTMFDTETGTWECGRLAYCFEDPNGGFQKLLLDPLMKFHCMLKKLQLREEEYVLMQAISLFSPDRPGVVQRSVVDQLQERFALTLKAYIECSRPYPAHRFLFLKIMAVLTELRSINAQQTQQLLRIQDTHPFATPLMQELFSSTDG
How it was run: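 Cell-based rPXR activation assay: rPXR cells, 2,000 per well, rested 5hr at 37 C, then exposed to compounds in DMSO for 24 hr at 37 C. Luciferase activity read by One-Glo luminescence after 30 min at room temperature.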

[12] = molecular target: Nuclear receptor subfamily 1 group I member 2 (Homo sapiens) (UniProt O75469); experiment: CYP3A4 induction through human pregnane X receptor (PXR) by small molecules, qHTS assay (AID 1346984); note: nearly all actives have a fitted effect of over 40% in size
How it was run: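 DPX-2 HepG2 cells carrying a PXR response element and CYP3A4-promoter luciferase construct, treated with compounds 24 hr at 37C. Then P450-Glo CYP3A4 Luciferin-IPA substrate (3uM final) for 3 hr at 37C, One-Glo added, luminescence read.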

[13] = molecular target: Nuclear receptor subfamily 1 group I member 2 (Homo sapiens) (UniProt O75469); experiment: Human pregnane X receptor (PXR) activation by small molecules, qHTS assay (AID 1346985); note: nearly all actives have a fitted effect of over 40% in size
How it was run: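 DPX-2 cells (HepG2 co-transfected with a PXR response element and a CYP3A4-promoter luciferase construct) were seeded at 2,000 per well, rested 5 hr at 37C, then exposed to DMSO-dissolved compounds for 24 hr. Activation was read as luciferase luminescence.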

[14] = molecular target: Progesterone receptor (Homo sapiens) (UniProt P06401); experiment: qHTS assay to identify small molecule agonists of the progesterone receptor (PR) signaling pathway (AID 1346784; calls by dose curve; note: nearly all actives have a fitted effect of over 30% in size)
Progesterone receptor (Homo sapiens), sequence (P06401 whole entry, looked up): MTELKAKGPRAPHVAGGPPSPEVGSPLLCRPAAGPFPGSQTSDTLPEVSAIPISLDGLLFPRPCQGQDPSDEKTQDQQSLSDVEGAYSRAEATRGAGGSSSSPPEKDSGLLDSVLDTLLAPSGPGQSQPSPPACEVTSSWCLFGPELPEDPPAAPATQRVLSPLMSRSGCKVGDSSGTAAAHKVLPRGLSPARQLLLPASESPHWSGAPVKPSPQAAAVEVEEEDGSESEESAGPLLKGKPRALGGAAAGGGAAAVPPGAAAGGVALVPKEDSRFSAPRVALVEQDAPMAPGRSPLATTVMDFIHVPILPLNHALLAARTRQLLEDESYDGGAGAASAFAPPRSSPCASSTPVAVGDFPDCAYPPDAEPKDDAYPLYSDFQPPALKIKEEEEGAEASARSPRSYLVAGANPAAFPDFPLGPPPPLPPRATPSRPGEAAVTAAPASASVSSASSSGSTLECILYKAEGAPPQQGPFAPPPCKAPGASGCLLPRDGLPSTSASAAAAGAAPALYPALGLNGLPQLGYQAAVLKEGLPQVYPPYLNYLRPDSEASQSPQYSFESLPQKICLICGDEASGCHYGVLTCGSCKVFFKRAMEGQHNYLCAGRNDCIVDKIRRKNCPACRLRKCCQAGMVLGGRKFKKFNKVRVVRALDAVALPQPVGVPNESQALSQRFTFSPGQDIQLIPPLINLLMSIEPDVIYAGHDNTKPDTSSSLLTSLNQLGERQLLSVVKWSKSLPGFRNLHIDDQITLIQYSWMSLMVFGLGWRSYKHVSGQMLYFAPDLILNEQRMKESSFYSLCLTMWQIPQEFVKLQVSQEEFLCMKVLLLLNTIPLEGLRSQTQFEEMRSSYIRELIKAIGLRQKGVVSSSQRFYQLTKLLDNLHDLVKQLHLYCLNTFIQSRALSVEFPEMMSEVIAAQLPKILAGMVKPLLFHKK
How it was run: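 Compounds were tested for PR agonism in HEK 293T cells bearing a beta-lactamase gene under UAS control. Treatment lasted 16 hr at 37C; signal came from fluorescence of a FRET substrate.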

[15] = Human pregnane X receptor (PXR) small molecule agonists, qHTS cell viability counter screen (AID 1346977); note: nearly all actives have a fitted effect of over 50% in size; note: potency is the fitted concentration of half-maximal effect
How it was run: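 Tox21 qHTS format; PXR-Luc HepG2, 2,000/well, charcoal-stripped FBS 5%. Cpd exposure 24hr. Read: CellTiter-Fluor fluorescence, multiplexed with luciferase.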

[16] = molecular target: Progesterone receptor (Homo sapiens) (UniProt P06401); experiment: qHTS assay to identify small molecule antagonists of the progesterone receptor (PR) signaling pathway (AID 1346795; active = well fitted inhibition curve with a large enough effect in the signal ratio in the repeat runs, not every such curve was filed as active; the % refers to the signal ratio; note: potency is the fitted concentration of half-maximal effect)
How it was run: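 In HEK293T cells bearing the PR-UAS-bla reporter, compound effects on promegestone-driven (1 nM) beta-lactamase expression are assessed after 16 hr using a fluorescent FRET substrate incubated 2 hr at room temperature.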

[17] = molecular target: Thyrotropin-releasing hormone receptor (Homo sapiens) (UniProt P34981); experiment: qHTS assay to identify small molecule antagonists of the thyrotropin-releasing hormone receptor (TRHR) signaling pathway (AID 1346877; active = well fitted inhibition curve with a large enough effect in the repeat runs, not every such curve was filed as active; note: series mostly up to about 51 µM)
Thyrotropin-releasing hormone receptor (Homo sapiens), sequence (P34981 whole entry, looked up): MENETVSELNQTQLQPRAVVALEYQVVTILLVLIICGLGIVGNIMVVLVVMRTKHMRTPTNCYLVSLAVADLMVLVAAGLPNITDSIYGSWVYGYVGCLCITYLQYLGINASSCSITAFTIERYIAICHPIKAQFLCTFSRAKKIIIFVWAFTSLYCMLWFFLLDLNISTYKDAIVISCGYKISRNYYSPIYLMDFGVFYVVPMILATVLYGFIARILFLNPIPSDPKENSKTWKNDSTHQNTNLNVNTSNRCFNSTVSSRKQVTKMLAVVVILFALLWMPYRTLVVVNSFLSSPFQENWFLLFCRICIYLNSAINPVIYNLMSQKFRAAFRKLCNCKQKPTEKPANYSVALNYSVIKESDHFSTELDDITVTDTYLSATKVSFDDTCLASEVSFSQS
How it was run: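 TRHR-expressing HEK293 cells loaded with calcium dye for 2 h at 37 C; compounds pre-incubated 5 min at room temperature before TRH challenge at 1 nM final. Intracellular calcium fluorescence read kinetically for 3 min; 15 concentrations in triplicate.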

[18] = molecular target: Cytochrome P450 2D6 (Homo sapiens) (UniProt P10635); experiment: Cytochrome P450 Family 2 Subfamily D Member 6 (CYP2D6) small molecule antagonists: luciferase reporter qHTS assay (AID 1671196); note: nearly all actives have a fitted effect of over 50% in size; note: potency is the fitted concentration of half-maximal effect
Cytochrome P450 2D6 (Homo sapiens), sequence (P10635 whole entry, looked up): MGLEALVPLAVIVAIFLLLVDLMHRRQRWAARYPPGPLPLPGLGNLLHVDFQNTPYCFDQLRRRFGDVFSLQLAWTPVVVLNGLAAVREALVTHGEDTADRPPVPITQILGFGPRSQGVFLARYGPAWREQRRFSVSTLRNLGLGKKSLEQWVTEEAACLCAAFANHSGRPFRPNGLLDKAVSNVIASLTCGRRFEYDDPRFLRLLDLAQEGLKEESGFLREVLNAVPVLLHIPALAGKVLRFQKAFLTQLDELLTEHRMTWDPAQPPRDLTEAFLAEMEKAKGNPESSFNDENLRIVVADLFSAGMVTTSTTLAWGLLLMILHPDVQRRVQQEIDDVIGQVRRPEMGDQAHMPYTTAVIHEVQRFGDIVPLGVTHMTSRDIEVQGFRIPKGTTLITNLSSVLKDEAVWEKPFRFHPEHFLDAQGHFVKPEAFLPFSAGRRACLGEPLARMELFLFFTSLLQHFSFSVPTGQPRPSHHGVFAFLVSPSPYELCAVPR
How it was run: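 Cell-free P450-Glo system: CYP2D6 with proluciferin substrate was pre-incubated with compound for 10 min, then reacted with NADPH regeneration for 1 h at room temperature. Luciferin product was detected after 20 min, and data were reported as relative luminescence units.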

[19] = qHTS assay to identify small molecule agonists of the progesterone receptor (PR) signaling pathway - cell viability counter screen (AID 1346799; calls by dose curve; note: nearly all actives have a fitted effect of over 45% in size)
How it was run: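 Here, 3,000 PR-UAS-bla HEK293T cells per well were treated with compounds for 16 hr after a 6 hr preincubation at 37C and 5% CO2; cell viability is the CellTiter-Glo luminescence signal.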

[20] = molecular target: Thyrotropin-releasing hormone receptor (Homo sapiens) (UniProt P34981); experiment: qHTS assay to identify small molecule agonists of the thyrotropin-releasing hormone receptor (TRHR) signaling pathway (AID 1346891; calls by dose curve; note: series mostly up to about 58 µM)
How it was run: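 Screening of agonists relied on calcium signalling in HEK293 cells expressing human TRHR: dye loading 2 h at 37 °C preceded compound addition and a 3-min fluorescence time course.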

Compound: CCCCCCCCCCC(CO)CCCCCCCC (stereo not given)
- Potency [1]: inactive
- Potency [2]: inactive
- Potency [3]: inactive
- Potency [4]: inactive
- outcome [5]: inactive
- Potency [6]: inactive
- Potency [7]: inactive
- Potency [8]: inactive
- Potency [9]: inactive
- Potency [10]: inactive
- max activation [11]: -1.75% (inactive)
- Potency [12]: inactive
- Potency [13]: inactive

Compound: Cc1ccc2c(c1)C(=O)OC2=O
- Potency [1]: inactive
- Potency [14]: inactive
- Potency [2]: inactive
- Potency [3]: inactive
- Potency [4]: inactive
- outcome [5]: inactive
- Potency [15]: inactive
- Potency [7]: inactive
- Potency [8]: inactive
- Potency [9]: inactive
- Potency [10]: inactive

Compound: CC(=O)O[C@]1(C(C)=O)CC[C@H]2[C@@H]3C=C(Cl)C4=CC(=O)CC[C@]4(C)[C@H]3CC[C@@]21C
- Potency [1]: inactive
- Potency [16]: inactive
- Potency [2]: inactive
- Potency [3]: inactive
- Potency [4]: inactive
- Potency [17]: inactive
- Potency [6]: inactive
- Potency [7]: 61 µM (active)
- Potency [8]: inactive
- Potency [10]: 68.5 µM (active) and inactive
- Potency [12]: inactive
- Potency [13]: inactive
- Potency [18]: inactive

Compound: Oc1ccc(C(c2ccc(O)cc2)C(Cl)(Cl)Cl)cc1
- Potency [1]: inactive
- Potency [16]: 12.1 µM (active)
- Potency [19]: inactive
- Potency [3]: inactive
- Potency [4]: inactive
- outcome [5]: inactive
- Potency [20]: inactive
- Potency [6]: inactive
- Potency [7]: 54.5 µM (active)
- Potency [8]: inactive
- Potency [10]: inactive and 61.1 µM (active)

Compound: CCCCCCCC/C=C\CCCCCCCC(=O)O
- Potency [1]: inactive
- Potency [2]: inactive
- Potency [19]: inactive
- Potency [3]: inactive
- Potency [4]: inactive
- outcome [5]: inactive
- Potency [17]: inactive
- Potency [20]: inactive
- Potency [15]: inactive
- Potency [7]: inactive
- Potency [8]: inactive
- Potency [9]: inactive
- Potency [10]: inactive
- max activation [11]: -0.693% (inactive)
- Potency [12]: inactive
- Potency [13]: inactive

Compound: CC(=O)Oc1ccc(C(c2ccc(OC(C)=O)cc2)c2ccccn2)cc1
- Potency [14]: inactive
- Potency [2]: inactive
- Potency [19]: inactive
- Potency [3]: inactive
- Potency [4]: inactive
- Potency [17]: inactive
- Potency [20]: inactive
- Potency [6]: inactive
- Potency [7]: inactive
- Potency [8]: inactive
- Potency [9]: inactive
- Potency [10]: 54.2 µM (active) and inactive
- Potency [18]: 35.4 µM (active) and inactive

Compound: Nc1ccc2c(O)cc(S(=O)(=O)O)cc2c1
- Potency [1]: 48.6 µM (active) and 21.7 µM (active)
- Potency [14]: inactive
- Potency [3]: inactive
- Potency [4]: inactive
- outcome [5]: inactive
- Potency [20]: inactive
- Potency [15]: 28.2 µM (active) and 21.7 µM (active)
- Potency [7]: 48.6 µM (active) and 19.3 µM (active)
- Potency [8]: inactive
- Potency [9]: 27.3 µM (active) and 21.7 µM (active)
- Potency [10]: 30.7 µM (active)

Compound: C[N+](C)(C)CCO
- Potency [1]: inactive
- Potency [14]: inactive
- Potency [2]: inactive
- Potency [19]: inactive
- Potency [3]: inactive
- Potency [4]: inactive
- outcome [5]: inactive
- Potency [7]: inactive
- Potency [8]: inactive
- Potency [9]: inactive
- Potency [10]: inactive
- Potency [18]: inactive

Compound: Cc1ccc(S(=O)(=O)NCl)cc1
- Potency [1]: inactive
- Potency [14]: inactive
- Potency [2]: inactive
- Potency [19]: inactive
- Potency [3]: inactive
- Potency [4]: inactive
- outcome [5]: inactive
- Potency [7]: inactive
- Potency [8]: inactive
- Potency [9]: inactive
- Potency [10]: inactive
- max activation [11]: 4.18% (inactive)
- Potency [12]: inactive
- Potency [13]: inactive

Compound: C[C@]12CC[C@@H]3c4ccc(O)cc4CC[C@H]3[C@@H]1CC[C@H]2O
- Potency [1]: inactive
- Potency [14]: inactive
- Potency [3]: inactive
- Potency [4]: inactive
- outcome [5]: inactive
- Potency [15]: inactive
- Potency [6]: 11.1 µM (active)
- Potency [7]: 49.4 µM (active) and 54.5 µM (active)
- Potency [8]: inactive
- Potency [9]: inactive
- Potency [18]: inactive

Compound: COc1ccc(-c2coc3cc(O)cc(O)c3c2=O)cc1
- Potency [1]: inactive
- Potency [14]: inactive
- Potency [2]: inactive
- Potency [3]: inactive
- Potency [4]: inactive
- outcome [5]: inactive
- Potency [7]: 69.1 µM (active)
- Potency [8]: inactive
- Potency [10]: 30.9 µM (active) and 30.6 µM (active)
- Potency [18]: 45.2 µM (active)
